Shown are actives, neighbours in structure and some others; about 5.4% of the full set was active somewhere.
ALR inh: blocks human ALR sulfhydryl oxidase activity | AID 485317 | P55789 | hit rate 3.8% among 290,000 | inhibition, % (concentration not given with the values) | purified ALR, DTT oxidation, H2O2 HRP-luminol luminescence;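 active = mean replicate inhibition above about 79%, with every replicate also reaching it, limit read from the data; inconclusive = only one of the two criteria met; inactive = mean below limit and not every replicate reaching it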
Target sequence (P55789 whole entry, looked up): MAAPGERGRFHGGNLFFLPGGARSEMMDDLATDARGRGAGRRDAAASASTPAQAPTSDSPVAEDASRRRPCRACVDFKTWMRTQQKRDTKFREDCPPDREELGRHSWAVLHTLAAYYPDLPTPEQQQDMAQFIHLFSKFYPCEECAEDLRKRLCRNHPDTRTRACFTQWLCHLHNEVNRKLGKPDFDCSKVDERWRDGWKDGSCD
aDG glyco up: increases alpha dystroglycan glycosylation; activation, % at 10 µM; Pro5-aDG cells, alpha-DG glycosylation AlphaScreen (IIH6); 0% Pro5, 100% B10-LARGE cell signal; hit rate 0.22% among 360,000; AID 624168;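 active = activation of at least 8% versus controls, or a plate z-score of at least 8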;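 note: Pro5 are CHO cells carrying HIG-tagged alpha-DG that lacks glycosylation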
APOBEC3G inh: blocks human APOBEC3G single-stranded DNA deamination; Q9HC16; recombinant A3G, ssDNA deamination FAM/TAMRA fluorescence; inhibition, % at 20 µM; hit rate 0.28% among 330,000;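 active = inhibition of at least 40% at 20 µM, with no more than 30% in the related APOBEC3A deaminase screen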;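 note: plate controls were DMSO wells with A3G for no effect and wells lacking A3G enzyme for full effect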
PHOSPHO1 block: blocks human PHOSPHO1 phosphatase activity; recombinant PHOSPHO1, absorbance phosphatase assay; inhibition, % at 13.3 µM; hit rate 1.1% among 290,000; AID 1565; in the data active = inhibition above about 60%
Target sequence (Q8TCT1 whole entry, looked up): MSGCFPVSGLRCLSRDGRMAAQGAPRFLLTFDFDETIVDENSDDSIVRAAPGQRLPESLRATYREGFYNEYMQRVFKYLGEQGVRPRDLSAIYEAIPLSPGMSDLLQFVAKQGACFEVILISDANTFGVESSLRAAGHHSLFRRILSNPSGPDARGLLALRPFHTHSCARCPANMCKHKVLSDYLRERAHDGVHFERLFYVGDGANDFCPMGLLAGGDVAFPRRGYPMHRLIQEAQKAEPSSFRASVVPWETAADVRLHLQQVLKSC
A3A deaminase: inhibitors of human APOBEC3A DNA deaminase; P31941; recombinant A3A, FAM/TAMRA ssDNA deamination fluorescence; inhibition, % at 20 µM; hit rate 0.41% among 330,000;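 active = at least 40% inhibition at 20 µM here, with at most 30% in a related deaminase screen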;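 note: plate controls were A3A with DMSO for no effect and wells lacking A3A enzyme for full effect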
Target sequence (P31941 whole entry, looked up): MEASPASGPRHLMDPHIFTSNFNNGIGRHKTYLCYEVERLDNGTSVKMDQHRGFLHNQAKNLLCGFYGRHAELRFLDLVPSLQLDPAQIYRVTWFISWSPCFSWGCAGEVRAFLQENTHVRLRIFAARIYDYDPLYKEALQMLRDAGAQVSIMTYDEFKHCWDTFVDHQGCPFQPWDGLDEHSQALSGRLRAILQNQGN
rCAG RNA binder: molecules binding r(CAG) RNA repeats. hit rate 1.3% among 370,000. r(CAG) RNA repeat, TO-PRO-1 dye displacement fluorescence. inhibition, % at 3 µM. AID 651821;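 active = inhibition above the plate cutoff, the mean of all test compounds on that plate plus 3 SD, cut at about 35% in these data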;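 note: 0% = DMSO alone and 100% = 100 µM mitoxantrone as full dye displacement; higher means more dye released from RNA so lower well fluorescence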
Starred values were filed as active, the others as inactive; ? = inconclusive; · = no result given.

SMILES	ALR inh	aDG glyco up	APOBEC3G inh	PHOSPHO1 block	A3A deaminase	rCAG RNA binder
Cc1occc1C(=O)NC(C)C(C)(C)C (centres undefined)	97.6*	-0.1	-0.2	6.9	1.0	-2.1
Cc1ccc(NC(=O)C/C(N)=N/O)cc1C	4.8	0.0	5.1	69.4*	12.1	2.2
O=C(NC1CCCCN(Cc2ccc(OC(F)(F)F)cc2)C1=O)c1cccc(F)c1 (centres undefined)	·	·	·	·	·	0.7
COCCn1c(C)cc(C(=O)CSc2ccc(NC(C)=O)cc2)c1C	98.3*	-0.5	0.9	20.1	-3.6	-0.4
COc1cccc(NC(=S)NNC(=O)c2c([N+](=O)[O-])c(C)nn2C)c1	·	0.2	-8.1	81.6*	7.4	11.0
COC(=O)[C@]12C[C@H](CC(=O)NCC34CC5CC(CC(C5)C3)C4)C(=O)N(Cc3cccc4ccccc34)C1=C[C@H](C(C)(C)C)O[C@@H]2C	·	·	·	·	·	2.1
O=C(CSc1nnc(-c2cccnc2)n1Cc1ccco1)Nc1cc(Cl)ccc1F	·	·	·	·	·	0.5
CCOc1cc(CCNC(=O)c2cc3sccc3n2CC)ccc1OC	·	·	·	·	·	0.4
O=C(NC1CC1)c1ccc(CSCc2ccccc2Cl)o1	83.8*	0.4	-5.7	6.9	-5.4	-1.7
O=C(c1ccc(Cl)cc1)N1CCN(c2cccc3[nH]ccc23)CC1	97.0*	-0.2	-7.0	-10.4	-5.3	0.5
COCCN=C1Sc2ccccc2[C@@H]2C[C@H]3[C@H](CON3C)CN12	·	·	·	·	·	0.2
O=C(ONc1ccc(N=NC(=O)c2ccccc2O)cc1)c1ccccc1	97.8*	0.0	-2.2	83.1*	2.1	10.5
COC(=O)c1ccc(COc2ccc(/C=N/O)cc2)o1	98.5*	-0.2	-10.7	36.6	0.3	-0.1
CCCCCCn1c2c(c(=N)c3c1CCC3)CCC2	99.3*	0.1	-2.5	-13.6	-0.1	9.8
Cc1cc(OC(=O)CNC(=O)OC(C)(C)C)c2c(C)cc(=O)oc2c1	90.8*	-0.2	-7.2	4.7	-5.4	-2.9
Cc1ccc(NS(=O)(=O)N2CCCCC2)cc1	·	0.5	·	·	·	2.4
CON(C)S(=O)(=O)c1cccc(C(=O)Nc2ccc(S(=O)(=O)NC3=NCCCCC3)cc2)c1	·	0.0	-10.9	·	22.0	0.9
CCn1c(C)c(C(C)=O)c(N2CCN(C(c3ccccc3)c3ccccc3)CC2)nc1=S	1.1	0.0	-5.7	46.6	-2.4	-5.3
O=C(CSc1nnc([C@@H]2CCCN2)o1)c1ccc(Cl)cc1	61.0	0.0	2.6	73.5*	0.7	7.7
COc1ccc(-c2c(C(=O)c3ccc(Br)cc3)[nH]c(N)c2C(=O)NCCc2c[nH]c3ccccc23)cc1OC	·	·	·	·	·	11.6
COc1ccccc1CNC(=O)Nc1cccs1	97.4*	0.2	-6.0	-46.9	-2.5	14.5
O=C(O)c1ccc(-n2c(-c3cc(C4CC4)[nH]n3)n[nH]c2=S)cc1	·	0.0	-8.7	63.1*	-2.7	0.3
COc1cccc(C2c3[nH]c4ccccc4c3C[C@H]3C(=O)N(c4ccccc4C(=O)N4CCC[C@H]4C(=O)O)C(=O)N23)c1 (some centres undefined)	98.2*	0.2	-6.4	13.1	-2.8	31.2
CCOC(=O)C1=C[C@@H](C(C)(C)C)N(S(=O)(=O)c2ccc([N+](=O)[O-])cc2)[C@H]1c1ccccc1Cl	·	·	·	·	·	5.0
Cc1ccc(/C=N/NC(=O)c2cccc(S(=O)(=O)Nc3ccccc3Cl)c2)o1	15.3	0.6	-5.2	7.4	1.3	18.3
SMILES	ALR inh	aDG glyco up	APOBEC3G inh	PHOSPHO1 block	A3A deaminase	rCAG RNA binder
O=c1c2cc3c(cc2[nH]c(=S)n1C1CCN(Cc2ccccc2)CC1)OCO3	93.1*	0.3	-5.2	16.5	0.1	-2.2
COc1ccc(-c2cc(=O)c3c(O)cc(O)cc3o2)cc1	0.8	-0.3	2.4	·	1.0	6.3
NC1=C(Cl)C(=O)c2ccc(S(N)(=O)=O)cc2C1=O	·	-0.2	·	·	·	5.2
COc1ccc(-c2nc(CS(=O)CC(=O)NCCCN3CC(C)CC(C)C3)c(C)o2)cc1OC (centres undefined)	98.3*	-0.1	-6.0	-112.7	-3.9	-3.3
COc1cc(/C=N/Nc2ccccn2)cc(OC)c1O	99.1*	-0.1	-7.1	-28.8	-3.3	2.8
O=C(NCCO)C1(C(=O)C2CC2)CC(c2ccccc2C(F)(F)F)=NO1 (centres undefined)	·	·	·	·	·	3.3
Cc1occc1-c1nnc(SCC(=O)c2ccc(F)cc2)n1Cc1ccco1	30.4	0.6	-2.6	-10.5	2.1	-1.5
COC(=O)C[C@@H]1CC[C@H]2[C@@H](COc3ccc(NC(=O)Nc4cccc(F)c4)cc3C(=O)N2C)O1	·	·	·	·	·	5.9
CCc1ccc(NC(=O)CSc2nnc(C)c(=O)n2N)cc1	99.0*	0.9	-3.0	32.8	-3.3	-1.4
COC(=O)[C@]12C[C@H](CC(=O)N3CCN(C(=O)C4CC4)CC3)C(=O)N(Cc3ccccc3)C1=C[C@H](C(C)(C)C)O[C@@H]2C	·	·	·	·	·	0.8
CCN(Cc1ccncc1)S(=O)(=O)c1ccc(C(C)=O)cc1	89.7*	1.3	-7.4	31.7	-1.5	3.8
CC(=O)c1cc(-c2ccccc2S(=O)(=O)NC(C)(C)C)c(=O)n2c1CCC2	·	·	·	·	·	1.7
Cn1c(SCC(=O)c2cc(Cl)c(Cl)s2)nnc1-c1ccco1	97.7*	-0.1	12.8	10.0	7.6	17.1
Cc1ccc[n+](CC(=O)Nc2ccc(N(C)C)cc2)c1	99.9*	-0.1	-4.3	44.0	-8.4	-1.9
CC(=O)Nc1ccc(N(C(=O)Cn2nnc3ccccc32)C(C(=O)NC2CCCC2)c2ccc(O)c(O)c2)cc1 (centres undefined)	92.5*	0.7	-10.1	11.7	-1.6	6.0
CCCCNC(=O)C[C@H]1C[C@@]2(C(=O)OC)C(=C[C@H](COCc3ccccc3)O[C@@H]2C)N(CCc2ccc(OC)c(OC)c2)C1=O	·	·	·	·	·	0.4
Cc1ccc(S(=O)(=O)N2CCN(C(=O)CSc3nnc(C)c(=O)[nH]3)CC2)cc1	-1.3	0.0	-3.6	90.3*	2.3	10.7
Cc1csc(SCC(=O)Nc2cc(S(=O)(=O)N3CCOCC3)ccc2N2CCOCC2)n1	-1.2	-0.2	-3.6	-118.9	1.7	-0.5
O=C(Nc1ccc(Br)cc1)OC1CC2CC1[C@H]1CCCCN1[C@H]2Cc1ccccc1 (some centres undefined)	·	·	·	·	·	7.5
CN(C)Cc1ccccc1Sc1ccc(O)cc1O	99.5*	0.0	-7.6	-0.3	-3.4	-1.7
CN(CC#Cc1ccccc1)C(N)=NC(=O)/C=C/c1cccc(C(F)(F)F)c1	·	·	·	·	·	1.2
COc1ccc(CN2C(=O)[C@@](O)(c3cccn3C)c3cc(Br)ccc32)cc1	·	·	·	·	·	3.4
Cc1c(Cl)cccc1N1C(=O)CC(N(O)c2ccccc2)C1=O (centres undefined)	52.1	0.1	-5.0	1.0	-5.8	2.4
C=CCN1C(=O)[C@@H](CC(=O)N2CCSCC2)[C@]2(C(=O)OCC)CCCCC/C=C/12	·	·	·	·	·	2.1
COc1cc(/C=C/C(=O)OCC(=O)N2CC(=O)Nc3ccccc32)ccc1O	96.4*	0.1	-6.3	34.7	-0.6	7.2
CC1(S(=O)(=O)O)CC(=O)c2ccccc2C1=O (centres undefined)	93.2*	1.0	-2.0	20.2	-0.9	2.1
c1ccc(-c2cc(-c3ccccc3)ncn2)cc1	1.9	0.1	-9.7	·	-1.7	0.7

Source: PubChem
